According to the supplement of paper PMC6555819:

Tests used:
Experiment in all cases: PBM binding z-score (relative to random genomic background probes); higher = stronger binding; sequences stand for … in GC…GCGATTGACAGCGTAGAATGAAGG
[1] = system: RARb homodimer (NR concentration 270 nM)
Outline: (§1)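 Random background probes are the reference for binding z-scores. These scores derive from regression-normalized fluorescence on custom Agilent 4×180K protein-binding microarrays incubated 1 h with ligand-free nuclear receptor dimers. Binding was detected with antibodies against each partner (one per run).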

[2] = system: RARg:RXRa (NR concentration 270 nM, RXRa partner concentration 90 nM)
Outline: as §1

[3] = system: RARg homodimer (NR concentration 270 nM)
Outline: as §1

[4] = system: RXRa DBDmut IVT, anti-RXR (DBD mutation: RXRa K156A/R161A, NR concentration 90 nM)
Outline: as §1

[5] = system: RXRa homodimer (NR concentration 180 nM)
Outline: as §1

[6] = system: THRa:RXRa (NR concentration 90 nM, RXRa partner concentration 90 nM)
Outline: as §1

[7] = system: THRa homodimer (NR concentration 90 nM)
Outline: as §1

[8] = system: VDR homodimer (NR concentration 270 nM)
Outline: as §1

Sequence | PBM binding z-score [1] | PBM binding z-score [2] | PBM binding z-score [3] | PBM binding z-score [4] | PBM binding z-score [5] | PBM binding z-score [6] | PBM binding z-score [7] | PBM binding z-score [8]
CGAACTAGGTCATCCAGGACAATGAATACATTGA | 2.68 | 3.81 | 4.59 | 2.36 | 2.73 | 3.81 | 2.22 | 2.27
CGAACTAGGTCATCCAGGACAGTAAATACATTGA | 2.98 | 4.05 | 4.72 | 2.51 | 2.89 | 3.58 | 2.2 | 2.45
ACTATTAGTTGACTTAGGGCATCCGATACGACGC | 0.597 | 0.218 | 0.979 | 0.909 | 0.613 | 0.97 | 0.239 | 0.435
TAAGACAGGTGAAGGTAACTCAGGTACGCAGTCG | 0.812 | 0.869 | 0.994 | -0.391 | 0.793 | 1.48 | 0.449 | 0.487
AGAACGAGGGCAATGAGTGGATAGCACGGGTGGC | 0.709 | 0.805 | 1.49 | 1.05 | 0.694 | 0.576 | -0.226 | 0.818
TTACCAAGGTGAGCTGAGGTCGTTGAACCAACTC | 1.77 | 1.21 | 0.931 | -0.0646 | 1.57 | 4.77 | 2.02 | 2.01
TGAATGAGGTTAAAGATCTGGGAACGTGGCGTCG | 0.638 | 1.65 | 1.42 | 1.24 | 2.49 | 2.26 | 0.597 | 0.872
TAGCCTAGGTCATTCAGGGGCCAGTTTAGAAAGC | 3.42 | 5.71 | 4.11 | 1.65 | 2.56 | 3.67 | 0.971 | 1.28
TGAATGAGGTTATAAGATCAGGCAACGTTGCAAA | 0.151 | 1.57 | 0.908 | 0.405 | 2.11 | 1.85 | 0.127 | 0.105
TCATATAGGTAAATGCTAGGTGAAAGTGCGATCT | 0.752 | 0.609 | 0.488 | 1.55 | 1 | 1.64 | 0.475 | 0.485
GTACCAAGATGAATAGGTCGTTGATGAGTAGGCG | 0.283 | 0.181 | 0.272 | -0.187 | 0.691 | 0.143 | -0.535 | -0.179
CGTCCAAGGTCAAAGGTCAGAGAAGAGATGACGG | 5.36 | 8.94 | 8.33 | 3.99 | 10.6 | 4.84 | 2.39 | 3.54
CCTAGATGGTCAAGGTCACACACGCTATAGGTAC | 4.55 | 4.69 | 4.96 | 2.04 | 4.74 | 4.1 | 3.84 | 3.61
ACAAACAGGTGAGTGAAGGTAACTCAGCTGGACG | 0.000775 | 0.131 | 0.536 | -0.35 | 0.457 | 1.5 | -0.581 | -0.41
TATACAGGGTCAAAGGCTAGAGTACGAATGTCGA | 3.57 | 5.5 | 5.45 | 2.73 | 6.82 | 3.44 | 1.01 | 3.25
TCTGCTAGGTCAGCTGGTCAGCTAACGAGCTGCC | 2.62 | 3.42 | 4.27 | 0.17 | 1.51 | 1.8 | -0.216 | -1.3
CAGCCTAGCTCAGGGCCAGTATAGGAGGAACGTT | -0.467 | -0.693 | -0.422 | -0.824 | -0.971 | -0.848 | -0.716 | -0.754

Sequence | PBM binding z-score [1] | PBM binding z-score [2] | PBM binding z-score [3] | PBM binding z-score [4] | PBM binding z-score [5] | PBM binding z-score [6] | PBM binding z-score [7] | PBM binding z-score [8]
TCGAGTAGGTTACCACTGGGGCATTCAGCTTTCT | 0.339 | 0.939 | 0.436 | 0.044 | 0.129 | 0.242 | -0.96 | -0.613
TCTATTAGTTGAAGGGCAACGGACGAGTCCGTTT | 1.19 | 0.697 | 0.572 | 1.53 | 0.756 | 0.343 | 0.0596 | 1.98
TCTATTAGTTGATTAGGGCAACTGAAACAGCGGA | 0.795 | 0.45 | 0.804 | 0.885 | 0.275 | 0.533 | 0.295 | 0.318
CTCGAAAGGTCGTGCTCAGGTTAGTATACCAAAC | 3.37 | 5.5 | 4.17 | 2.12 | 5.47 | 3.73 | 0.934 | 1.3
CGAACGAGGGCATTAGTTGATAGCAAATGCCGAT | 0.501 | 0.774 | 1.37 | 2.96 | 0.438 | 0.5 | -0.321 | 1.64
CCTACTGGGCCACCAGGTCATTGATATCAACGTT | 2.62 | 2.19 | 2 | -0.211 | 1.43 | 2.94 | 2.63 | 1.77
ACTATTAGTCGACTTAGGGCAACCGATACGACGC | 0.58 | 0.342 | 0.707 | 0.415 | 0.416 | 1.09 | 0.02 | -0.338
TAGCCTAGGTCGTGCGGGCCAGTATAGTGTCGGC | 0.429 | 0.705 | 0.719 | -0.774 | 0.344 | 0.675 | -0.487 | -0.502
CGAACTGGGTCATTGACAGGACAGTGAATAGTAA | 2.17 | 4.32 | 3.3 | 1.94 | 2.88 | 2.41 | 0.357 | 1.05
ACTATTAGTTGAGTTAGGGCAACCGATACGACGC | 0.47 | 0.417 | 0.783 | 0.652 | 0.292 | 1.21 | 0.245 | 0.368
AGTCAAAGTTCATCTAGGTAACGTAGGATATGCT | 4.05 | 5.54 | 6.32 | 4.71 | 4.86 | 3.08 | 0.358 | 5.15
TCTTGTAGATCAGCAGGTTAAGAACGCTGGCCAA | -0.0185 | -0.0606 | -0.396 | 0.288 | 0.146 | -0.0457 | -0.571 | -0.247
TCGAGTAGGTTTGTCGGGGCATTCAGCCAACATA | 0.429 | -0.206 | -0.592 | 0.805 | -0.149 | 0.462 | 0.392 | 0.461
TCTATTAGTAGATTAGGGCAACCGAAACAGCGGA | 0.21 | 0.245 | 0.496 | 0.901 | 0.284 | 0.399 | -0.319 | -0.419
TCTTGTAGATCAAGGGTTAAGAAAGCCGAAGCCT | 0.274 | 0.818 | 0.191 | 0.293 | 1.64 | 0.516 | -0.93 | -0.218
ATCTCTAGGTAACAAGTTCAGTGATAGAGAGGAC | 1.92 | 1.05 | 1.57 | 1.06 | 0.757 | 1.38 | 0.931 | 2.93
TCTATTAGTTGAAGTGCAACCGACGAGTCCGTTT | 0.42 | 0.379 | 0.172 | 1.58 | 0.754 | 0.107 | 0.145 | 1.83
